# Rows were chosen to be rich in hits. Some 11% of all compounds tested hit in one or more screens of this group.
# G9a inh – blocks human histone lysine methyltransferase G9a | G9a H3K9 monomethylation, AlphaScreen, 2 h | Potency, µM (series often up to 102 µM), for inactives: top-dose activity, negative = inhibition, usual class: inhibitors | actives 8.8% (n = 350,000) | Q96KQ7; note: potency is the fitted concentration of half-maximal effect; nearly all actives have a fitted effect of over 75% in size
# Target sequence (Q96KQ7 913-1193 limits assumed): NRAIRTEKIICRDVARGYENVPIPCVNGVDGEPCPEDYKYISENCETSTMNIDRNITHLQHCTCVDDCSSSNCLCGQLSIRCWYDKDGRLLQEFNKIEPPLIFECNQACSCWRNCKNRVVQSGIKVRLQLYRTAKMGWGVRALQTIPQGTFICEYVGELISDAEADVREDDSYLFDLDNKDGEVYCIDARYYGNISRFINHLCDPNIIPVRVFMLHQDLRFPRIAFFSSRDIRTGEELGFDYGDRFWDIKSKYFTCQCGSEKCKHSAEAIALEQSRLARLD
#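 AlphaScreen detection with an anti-monomethyl H3K9 antibody quantified product after a 2 h room-temperature reaction containing 500 nM biotinylated H3K9 peptide, 20 µM SAM and 20 nM enzyme, which had been preincubated 15 min with compound.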
# FBPA coupling cs – inhibits coupling enzyme system, counter-screen for aldolase hits; coupling enzyme system counterscreen, AmpLite Red fluorescence; activity change, negative = inhibition, % at 58.2 µM, hits read low; actives 0.67% (n = 290,000); AID 2472; in the data active = activity change below about -30%
#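 Counterscreen of the coupled detection system alone, without aldolase: glyceraldehyde-3-phosphate coupling enzymes plus AmpLite Red readout. Compounds at 57.5 uM final, 10 min RT preincubation, 20 min RT reaction, fluorescence 525/598 nm.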
# Tau FP inhib – blocks human tau fibril formation measured by polarization; P10636; K18 P301L tau heparin fibrillization, Alexa594 FP, 6 h; Potency, µM (series often up to 57.7 µM), for inactives: at the top dose activity, negative = inhibition, usual class: inhibitors; actives 0.39% (n = 280,000); AID 1468; note: potency is the fitted concentration of half-maximal effect; nearly all actives have a fitted effect of over 55% in size
# Target sequence (P10636 561-689 P618L limits assumed): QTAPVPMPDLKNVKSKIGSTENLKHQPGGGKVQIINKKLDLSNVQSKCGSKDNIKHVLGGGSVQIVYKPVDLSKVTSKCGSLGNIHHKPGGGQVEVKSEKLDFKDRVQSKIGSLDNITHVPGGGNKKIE
#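 Human K18 P301L fragment (15 uM unlabeled plus 0.24 uM Alexa 594-labeled) in 100 mM sodium acetate pH 7 with compound, aggregation induced by 20 uM heparin for 6 hr at 37 C. ThT (30 uM) added for 1 hr, then Alexa 594 FP read.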
# Tau fluor counter – counter-screen for tau fibril formation inhibitors; actives 0.93% (n = 280,000); tau K18 P301L Alexa594 fluorescence, heparin fibrillization; Potency, µM (top dose mostly 57.7 µM), for inactives: top-dose activity change, negative = decrease; note: potency is the fitted concentration of half-maximal effect; nearly all actives have a fitted effect of over 55% in size
#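 Human tau K18 P301L (15 uM unlabeled, 0.24 uM Alexa 594-labeled) in 100 mM sodium acetate pH 7 with 20 uM heparin, 6 hr at 37 C. ThT 30 uM added, 1 hr ambient; Alexa 594 FP and total fluorescence read at 555/632 nm.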
# Tau fibril ThT – inhibitors of human tau fibril formation, thioflavin T binding | recombinant tau K18 P301L (four-repeat tau fragment), heparin-induced fibrillization, ThT fluorescence | P10636 | Potency, µM (top dose mostly 57.4 µM), for inactives: at the highest dose activity, negative = inhibition, usual class: inhibitors | actives 2.1% (n = 270,000); note: potency is the fitted concentration of half-maximal effect; nearly all actives have a fitted effect of over 55% in size
#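 Recombinant human tau K18 fragment […] carrying P301L, 15 uM unlabeled plus 0.24 uM Alexa 594-labeled, was fibrillized with 20 uM heparin in 100 mM sodium acetate pH 7 for 6 hr at 37 C; 30 uM ThT fluorescence read after 1 hr.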
# Sfp PPTase inh – inhibitors of Bacillus subtilis Sfp phosphopantetheinyl transferase; Q9F4F7; actives 3.5% (n = 310,000); Potency, µM, without a hit: largest response in the series, negative = inhibition, most hits filed as inhibitors; Biochemical Sfp PPTase activity, qHTS;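 note: the enzyme is Sfp with the accession as filed and its product quenches rhodamine fluorescence; potency is the fitted concentration of half-maximal effect; 0% = enzyme reaction without inhibitor and -100% = no enzyme wells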
#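 Fluorescence-quenching assay with 15 nM Sfp, 5 uM rhodamine-CoA and 12.5 uM BHQ-2-labelled ybbR peptide in pH 7.6 Hepes/MgCl2 buffer. Enzyme was pre-incubated with compound for 15 min at room temperature. Rate was taken from the 30-min fluorescence change (525/598 nm).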
# Active calls of the source: *; ? = inconclusive; . = not tested or not shown; [ ] = remark or other dose. Unless noted, calls come from the whole dose curve; as a rule, active = well fitted curve in the direction sought with a large enough effect; inconclusive = small, poorly fitted or top-dose-only effect, or another doubt; inactive = no such curve, though single readings can be large; an effect the other way counts as inactive or inconclusive. Unless noted, % is set by controls: 0 for no effect and ±100 for the full control effect.
SMILES,G9a inh,FBPA coupling cs,Tau FP inhib,Tau fluor counter,Tau fibril ThT,Sfp PPTase inh
CCOC(=O)c1ccc(NC(=O)Cn2nnc(-c3ccccc3F)n2)cc1,8%[59 µM],2,-10%,-29%,8%,-3%
CCS(=O)(=O)c1ncc(Cl)c(C(=O)Nc2ccc(C)cc2)n1,.,0,.,.,.,?
Cc1cccc2sc(N(CCCN(C)C)C(=O)c3ccc(C(=O)c4ccccc4)cc3)nc12,50µM*,.,.,.,.,79µM*
CCOC(=O)c1noc2ncnc(Nc3cccc(OC)c3)c12,20%[59 µM],.,-7%,-5%,-3%,.
O=C(Oc1coc(CSc2nnc(NC(=O)C3CC3)s2)cc1=O)c1c(F)cccc1F,-37%,7,2%,-22%,?,-8%
O=C(Cc1ccc(F)cc1)Nc1cccc(-c2cn3c(n2)SCC3)c1,10µM*,1,-13%,-22%,-13%,1%
COC(=O)N1C(=O)[C@](CC(C)C)(c2ccccc2)N1C(=O)OC,79µM*,0,.,.,.,-18%
CC1=C(c2ccc(C)c(C)c2)S(=O)(=O)N(Cc2ccc(C(=O)NC(C)c3ccccc3)cc2)C1=O (centres undefined),-2%[59 µM],.,-1%,-15%,-2%,.
O=C(NCc1nc(-c2ccc(C(F)(F)F)cc2)no1)Nc1ccc(OC(F)(F)F)cc1,.,-5,7.9µM*,-15%,.,28%
COc1ccc(C)cc1NC(=O)CNC(=O)[C@@H]1Cc2ccccc2CN1,45µM*,0,.,.,.,-3%
COc1ccccc1-c1cc2nc(C)c(CCC(=O)NCCc3cccc(C)c3)c(C)n2n1,-2%[59 µM],.,-9%,-14%,?,.
CCN(CC)c1ccc(/C=N/N2CCN(Cc3ccccc3Cl)CC2)cc1,8.9µM*,3,.,.,.,-8%
COC(=O)c1c(NC(=O)c2ccc([N+](=O)[O-])o2)sc2c1CCN(C(C)C)C2,?,-3,.,.,.,3%
COc1ccc(/C=C/C(=O)NC(=S)Nc2cc([N+](=O)[O-])ccc2O)cc1OC,28µM*,3,?,-14%,1.6µM*,-6%
COc1cccc(C2/C(=C(\O)c3ccc4c(c3)OCCO4)C(=O)C(=O)N2CCCN2CCOCC2)c1OC (centres undefined),3.5µM*,.,.,.,.,14%
COc1ccc2oc(C(=O)OCC(=O)Nc3ccc(NC(C)=O)cc3)c(C)c2c1,-6%[0.501 µM],.,.,.,.,.
O=C(Nc1cc(Cl)ccc1F)c1ccc(-n2cncn2)c([N+](=O)[O-])c1,56µM*,.,.,.,.,.
CC(=O)OCCCn1c(C)[n+](C)c2cc(Cl)c(Cl)cc21,32µM*,2,2%,-10%,-10%,1%
COCCC1CCCCN1C(=O)c1cc(COc2ccc(-n3cncn3)cc2)on1 (centres undefined),-7%,.,.,.,.,18%
Cc1cc2cc(C(c3nnnn3Cc3ccco3)N3CCCCC3)c(=O)[nH]c2cc1C (centres undefined),50µM*,0,8%,-21%,?,40µM*
Fc1ccc(C(c2nnnn2C2CCCC2)N2CCc3ccccc32)cc1 (centres undefined),-4%[0.501 µM],1,5%,?,?,-1%
COC(=O)C1=C(C)N(CCc2ccccc2)C(=O)/C1=C\c1ccco1,32µM*,0,-10%,-22%,18µM*,50µM*
CCOC(=O)c1c(NC(=O)CSc2nnc(-c3ccncc3)n2Cc2ccco2)sc(C)c1C,50µM*,4,4%,-11%,-17%,1%
CC(C)CCN1CN(S(=O)(=O)c2cccs2)c2nc3ccccc3nc21,16µM*,2,2%,-14%,-9%,-5%
COc1ccc(C(=O)c2cn(Cc3ccc(F)cc3)c3ccc(C)cc3c2=O)cc1,-8%[59 µM],.,1%,-10%,-5%,.
SMILES,G9a inh,FBPA coupling cs,Tau FP inhib,Tau fluor counter,Tau fibril ThT,Sfp PPTase inh
CC(=O)N1CCN(c2ccc(NC(=O)c3ccc(N4CCCC4)c([N+](=O)[O-])c3)cc2Cl)CC1,-18%[59 µM],-1,-6%,?,4µM*,-6%
COC(=O)c1ccccc1NC(=O)CSc1nc(N)cc(=O)[nH]1,50µM*,2,-5%,-16%,-11%,6%
COc1cc(Br)c(CC2c3cc(OC)c(OC)cc3CCN2C)cc1OC (centres undefined),.,1,.,.,.,4%
COC(=O)c1ccccc1NC(=O)C1=C(C)C(=O)OC12CCCCCC2,10%[59 µM],.,4%,-6%,-9%,.
OCCN1CCN(CCOc2ccccc2-c2ccccc2)CC1,0%[59 µM],-15,6%,4%,3%,-10%
COc1cccc(CN2CCN(Cc3cccc(Oc4ccccc4)c3)CC2)c1OC,4µM*,2,.,.,.,79µM*
COc1cccc(CNC(=O)Nc2cccs2)c1,45µM*,2,-1%,-18%,?,45µM*
O=C(NCc1ccccc1Cl)c1ccc(NC(=O)N2CCSc3ncccc32)cc1,-3%[59 µM],.,-17%,2%,1%,.
Cc1cccc(Cl)c1OCCCCn1ccnc1,-19%[59 µM],1,7%,11%,0%,16%
CCC(C)NCCOCCOc1ccc(Br)cc1 (centres undefined),?,1,3%,-6%,-3%,?
O=C(N/N=C/c1cccc([N+](=O)[O-])c1O)c1cccs1,50µM*,2,15%,-12%,5µM*,22%
CS(=O)(=O)N1CCN(c2ccc([N+](=O)[O-])c(NCCN3CCOCC3)c2)CC1,3%[59 µM],-1,9%,-1%,?,18%
O=c1[nH]c(Nc2ccc(F)cc2)cc2ccccc12,11µM*,-34*,-14%,?,?,-27%
COc1ccc(C(=O)CCC(=O)N2CCN(c3ccc([N+](=O)[O-])cc3)CC2)cc1,12%,-4,.,.,.,-12%
Nc1[nH]n(-c2ccccc2)c(=O)c1N=Nc1ccccc1[N+](=O)[O-],-11%,-1,-2%,?,?,-3%
C=CCOC(=O)C(=O)/C=C/c1csc2ccccc12,?,-3,0%,3%,?,40µM*
CCCC(=O)Nc1sc(C(=O)OC)c(C)c1C(N)=O,11µM*,0,-17%,?,20%,28µM*
COCCNC(=O)C1CCN(Cc2cccc(OCc3ccccc3)c2)CC1,22%[0.501 µM],-1,.,.,.,-9%
COc1ccc(CCNC(=O)c2ccc3c(c2)N(Cc2ccc(Cl)cc2)C(=O)c2ccccc2S3)cc1OC,3%[59 µM],.,-2%,-30%,-8%,.
COc1ccccc1-n1c(SCC(=O)N2CCc3ccccc32)nc2c(c1=O)SCC2,-2%[59 µM],-5,-4%,11%,4%,79µM*

# High-throughput results as filed in PubChem.
